Screens: PubChem BioAssay, National Center for Advancing Translational Sciences (NCATS)
A selection: hits, their analogues and other compounds. The true share with any hit is near 6.1%.
PK Bst = Pyruvate Kinase | AID 361, 2006 | hit rate 1.2% among 51,000 | purified pyruvate kinase, luminescence ATP production; ribose 5-phosphate activator present at AC10 | Potency, µM; in the data active means potency below about 11 µM; inconclusive means mostly about 12 µM to 25 µM;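 the screen sought inhibitors and activators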;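 further: scaled between full activation by ribose 5 phosphate and full inhibition by luteolin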
ALOX15 inhib = qHTS Assay for Inhibitors of 15-hLO (15-human lipoxygenase); Polyunsaturated fatty acid lipoxygenase ALOX15 (Homo sapiens), P16050; purified 15hLO-1, xylenol orange hydroperoxide absorbance; Potency, µM (doses to about 57.1 µM), for inactives: at the highest dose activity change, negative = inhibition, hits mostly inhibitors; hit rate 1.4% among 74,000; AID 887, 2007; further: nearly all actives have a fitted effect of over 55% in size
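Hydroperoxide formed from arachidonic acid (50 uM) by purified human 15hLO-1 (40 nM) oxidizes ferrous iron, and the ferric-xylenol orange complex is read at 573 versus 405 nm. Compounds were preincubated 15 min; reaction ran 6 min at room temperature.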
ERK AVP block = qHTS Assay for Inhibitors of the ERK Signaling Pathway using a Homogeneous Screening Assay. HEK293-V1b, vasopressin-stimulated pERK AlphaScreen. Potency, µM (series often up to 57.5 µM), inactives show at the top dose activity, negative = inhibition, usual class: inhibitors. hit rate 0.99% among 72,000. AID 995, 2007; further: nearly all actives have a fitted effect of over 55% in size
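Phosphorylated ERK1/2 detected via AlphaScreen bead proximity in lysates of V1b-expressing HEK293 cells given 25 nM vasopressin for 5 min after 30 min compound exposure (37 °C). AC50 from Hill equation; basal DMSO 0%, vasopressin 100%.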
Tau fil binding = qHTS Assay for Tau Filament Binding | hit rate 2% among 71,000 | recombinant tau filaments, thioflavin S fluorescence, 15 h; filaments grown with octadecylsulfate alongside compound | Potency, µM (titrated, usually from 57.1 µM), for inactives: at the highest dose activity change, negative = inhibition | AID 596, 2007;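 further: actives lower thioflavin S fluorescence by blocking filaments or displacing dye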
Target sequence (P10636 whole entry, looked up): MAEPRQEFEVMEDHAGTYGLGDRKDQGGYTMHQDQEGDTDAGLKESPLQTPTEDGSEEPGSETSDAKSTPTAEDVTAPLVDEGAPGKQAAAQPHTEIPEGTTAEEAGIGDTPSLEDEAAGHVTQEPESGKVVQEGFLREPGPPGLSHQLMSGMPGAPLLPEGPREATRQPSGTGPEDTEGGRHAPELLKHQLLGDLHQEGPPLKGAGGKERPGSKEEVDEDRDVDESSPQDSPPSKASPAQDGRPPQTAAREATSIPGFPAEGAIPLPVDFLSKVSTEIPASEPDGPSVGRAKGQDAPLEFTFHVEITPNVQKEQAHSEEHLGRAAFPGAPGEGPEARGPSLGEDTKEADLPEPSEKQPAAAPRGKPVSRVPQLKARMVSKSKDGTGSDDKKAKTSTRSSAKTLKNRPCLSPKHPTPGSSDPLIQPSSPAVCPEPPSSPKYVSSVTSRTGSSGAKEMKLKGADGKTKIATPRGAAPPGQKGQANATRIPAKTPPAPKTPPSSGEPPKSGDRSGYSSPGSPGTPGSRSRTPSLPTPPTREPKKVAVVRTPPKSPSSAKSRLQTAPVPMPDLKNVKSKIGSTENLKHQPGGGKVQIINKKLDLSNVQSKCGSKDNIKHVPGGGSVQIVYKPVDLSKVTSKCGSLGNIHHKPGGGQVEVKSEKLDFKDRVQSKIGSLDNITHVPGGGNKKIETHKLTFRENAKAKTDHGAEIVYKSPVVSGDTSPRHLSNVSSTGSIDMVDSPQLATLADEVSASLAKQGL
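Read-out: ThS fluorescence, 450 nm excitation/510 nm emission; lower signal marks blocked filament formation or displaced dye. Tau at 1 uM with 30 uM ODS, 10 uM ThS, 5 mM DTT, 100 mM NaCl, 10 mM HEPES pH 7.4; 15 h, 37 C.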
FLuc inh = qHTS Assay for Inhibitors of Firefly Luciferase. Luciferin 4-monooxygenase (Photinus pyralis), P08659. purified firefly luciferase, luminescence, 8 min. Potency, µM (series often up to 57.1 µM), for inactives: top-dose activity change, negative = inhibition, most hits filed as inhibitors. hit rate 2.2% among 72,000; further: nearly all actives have a fitted effect of over 40% in size
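Firefly luciferase (PKLight detection mix) with 10 uM ATP in pH 7.2 imidazole buffer (KCl, MgCl2, Tween 20, BSA). Compounds tested across a concentration series (qHTS). Luminescence read after 8 min at ambient temperature.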
Hsp90 Hop PPI = qHTS Assay for Disrupters of an Hsp90 Co-Chaperone Interaction | Hsp90 C-terminal peptide / TPR2A (Hop) interaction, human | AlphaScreen TPR2A-His6 binding biotin-Hsp90 C-terminal peptide | Potency, µM (series often up to 57 µM), without a hit: at the highest dose activity change, negative = inhibition | hit rate 0.44% among 71,000 | AID 595, 2007; active means well fitted curve in either direction with a large enough effect; inconclusive means small, poorly fitted or top-dose-only effect, or another doubt
Numbers without * were called inactive; [ ] = remark or other dose. Unless noted, the call rests on the fitted dose curve; in most records, active means well fitted curve in the direction sought with a large enough effect; inconclusive means small, poorly fitted or top-dose-only effect, or another doubt; inactive means no such curve, though single readings can be large; an effect the other way counts as inactive or inconclusive. Unless noted, on the % scale 0 is the no-effect control and ±100 the full control effect; potency means the concentration at half of the fitted maximal effect.

Results for Cc1ccc(C(=O)/C=C/Nc2ccccc2C(N)=O)o1 ?
PK Bst: 6.15*; ALOX15 inhib: -3.6%; ERK AVP block: -21.1%; Tau fil binding: 39.9%; FLuc inh: 6.31µM*; Hsp90 Hop PPI: -1.8%

How did CCCn1c(-c2ccc(F)cc2)nc2c(N3CCC(N(C)C)C3)nc(C)nc21 (stereo not given) do in these assays?
ALOX15 inhib: 4.6%; ERK AVP block: 7.3%; Tau fil binding: 18.1%; Hsp90 Hop PPI: -3.6%

What do the screens show for `COc1ccc(-c2nsc3c(N4CCCC4)ncnc23)cc1`?
PK Bst: 1.57*; ALOX15 inhib: 9.0%; ERK AVP block: -0.1%; Tau fil binding: 6.3%; FLuc inh: 0.794µM*; Hsp90 Hop PPI: -0.2%

Results for C/C(=C\C(=O)c1ccc(C)cc1)Nc1cccc(O)c1 ?
ALOX15 inhib: -4.5%; ERK AVP block: -17.9%; Tau fil binding: 39.7%; FLuc inh: 5.01µM*; Hsp90 Hop PPI: -17.7%

How did CC(C)Oc1cccc(-c2cc(C(=O)N3CCN(S(C)(=O)=O)CC3)c3ccccc3n2)c1 do in these assays?
PK Bst: inconclusive; ALOX15 inhib: 0.4%; ERK AVP block: -24.3%; Tau fil binding: -9.3%; FLuc inh: 5.01µM*; Hsp90 Hop PPI: -6.9%

Results for O=C(NCc1cccnc1)c1ccc(COc2ccc3c(c2)CCC3)o1 ?
PK Bst: >57; ALOX15 inhib: -3.0%; ERK AVP block: 25.1µM*; Tau fil binding: 0.0%; FLuc inh: -1.0%; Hsp90 Hop PPI: -4.1%

How did Cc1ccccc1C(=O)Nc1ccc(Cl)cn1 do in these assays?
ALOX15 inhib: inconclusive; ERK AVP block: -10.6%; Tau fil binding: -1.7%; FLuc inh: inconclusive; Hsp90 Hop PPI: 2.1%

Results for CCOC(=O)CCN1C(=O)[C@H]2[C@H]3[C@H](O)[C@H](O)C/C(=N/OC/C=C(\C)CCC=C(C)C)[C@@H]3CC[C@@H]2C1=O ?
ALOX15 inhib: -3.1%[11.4 µM]; ERK AVP block: 3.9%[11.5 µM]; FLuc inh: -0.2%[11.4 µM]

What do the screens show for `Nc1ccc(N=Nc2ccccc2)c(N)n1`?
ALOX15 inhib: inconclusive; ERK AVP block: inconclusive; Tau fil binding: 12.6µM*; FLuc inh: inconclusive; Hsp90 Hop PPI: inconclusive

What do the screens show for `CC[N+]1(C)[C@@H]2CC[C@H]1CC(OC(=O)[C@H]1CC[C@@](C(=O)OC3C[C@H]4CC[C@@H](C3)[N+]4(C)CC)(c3ccccc3)c3ccccc31)C2` (stereo not given in full)?
ALOX15 inhib: 3.6%[25.6 µM]; ERK AVP block: 14.4%[25.7 µM]; Tau fil binding: 11.7%[25.6 µM]; FLuc inh: -5.8%[25.5 µM]; Hsp90 Hop PPI: -1.2%[26 µM]

Results for O=C1OCCC1Sc1nc2ccccc2n1-c1ccccc1 (stereo not given) ?
PK Bst: >57; ALOX15 inhib: -0.9%; ERK AVP block: 15.8µM*; Tau fil binding: -20.5%; FLuc inh: 1.4%; Hsp90 Hop PPI: -2.7%

Results for O=C(CCN1CCOCC1)Nc1ccc2c(c1)CCC2 ?
PK Bst: >57; ALOX15 inhib: 25.1µM*; ERK AVP block: -10.0%; Tau fil binding: -8.7%; FLuc inh: 1.2%; Hsp90 Hop PPI: -4.0%

How did CC(=O)N1CCN(c2ccc(NCc3ccc(C)cc3)cc2)CC1 do in these assays?
PK Bst: >57; ALOX15 inhib: 12.6µM*; ERK AVP block: -28.0%; Tau fil binding: inconclusive; FLuc inh: -0.9%; Hsp90 Hop PPI: -22.2%

What do the screens show for `C[C@@H]1O[C@@H](OC[C@@H]2O[C@@H](Oc3c(-c4ccc(O)c(O)c4)oc4cc(O)cc(O)c4c3=O)[C@H](O)[C@H](O)[C@@H]2O)[C@H](O)[C@H](O)[C@@H]1O`?
Tau fil binding: inconclusive; FLuc inh: -1.0%[11.4 µM]; Hsp90 Hop PPI: 1.1%

Results for CCc1c2c(nc3ccc(OC)cc13)OC(CC)C2 (stereo not given) ?
ERK AVP block: 2.5%; Tau fil binding: 25.6%; Hsp90 Hop PPI: inconclusive

Results for CC(=O)O[C@](C)(CCC=C(C)C)C1CC=C(C)CC1 (stereo not given in full) ?
ALOX15 inhib: 12.6µM*; ERK AVP block: 12.7%

Results for c1ccc2c(c1)OCC(c1nnc3sc(-c4cnccn4)nn13)O2 (stereo not given) ?
PK Bst: >57; ALOX15 inhib: inconclusive; ERK AVP block: -18.9%; Tau fil binding: 25.1µM*; FLuc inh: -0.6%; Hsp90 Hop PPI: -5.3%

What do the screens show for `Cc1ccc(C)c([C@@H]2NC(=O)c3ccccc3N2)c1`?
ALOX15 inhib: 1.1%[11.4 µM]; ERK AVP block: 11.4%[11.5 µM]; Tau fil binding: -2.3%[11.4 µM]; FLuc inh: -0.4%[11.4 µM]; Hsp90 Hop PPI: -6.0%[11 µM]

What do the screens show for `O=c1cc(-c2ccc(O)cc2)oc2cccc(O)c12`?
ALOX15 inhib: -10.7%[25.6 µM]; ERK AVP block: 3.98µM*

Results for CN(C)C[C@H]1CCC[C@@H](CN(C)C)C1=O ?
ALOX15 inhib: 8.2%[11.4 µM]; ERK AVP block: -4.7%[11.5 µM]; Tau fil binding: 2.6%[11.4 µM]; FLuc inh: 1.6%[11.4 µM]; Hsp90 Hop PPI: -3.1%[11 µM]

How did CCC1=C2CC[C@H]3C(=O)NC(=O)[C@H]3[C@H]2[C@@]2(Cc3ccccc3)C(=NCC3CC3)OC(=O)N2C1=O do in these assays?
ERK AVP block: 8.2%

What do the screens show for `O=C(c1ccncc1)N1CCC[C@@]2(CCN(Cc3ccccc3)C2)C1`?
ALOX15 inhib: -8.6%; ERK AVP block: -1.7%; Tau fil binding: 1.6%; FLuc inh: 0.9%[11.4 µM]; Hsp90 Hop PPI: -6.8%

What do the screens show for `O=C(O)Cc1c[nH]c2ccc(F)cc12`?
ALOX15 inhib: -4.6%[11.4 µM]; ERK AVP block: -11.6%[11.5 µM]; Tau fil binding: -7.2%[11.4 µM]; FLuc inh: 2.5%[11.4 µM]; Hsp90 Hop PPI: -0.4%[11 µM]

Results for CN(C)c1ncc2nc(-c3cccs3)c(=O)n(C3CC3)c2n1 ?
ALOX15 inhib: -8.2%; ERK AVP block: 27.7%; Tau fil binding: inactive; FLuc inh: -3.0%[11.4 µM]; Hsp90 Hop PPI: 3.98µM*

What do the screens show for `COc1ccc(N2CSC3=C(C#N)C(c4cc(OC)ccc4OC)CC(=O)N3C2)c(OC)c1` (stereo not given)?
ALOX15 inhib: inconclusive; ERK AVP block: -26.7%; Tau fil binding: 25.1µM*; FLuc inh: -21.7%; Hsp90 Hop PPI: inconclusive

What do the screens show for `COc1ccccc1N1CCN(c2ccc(-c3ccccc3)nn2)CC1`?
PK Bst: 1.63*; ALOX15 inhib: -7.5%; ERK AVP block: -2.4%; Tau fil binding: inconclusive; FLuc inh: 0.631µM*; Hsp90 Hop PPI: -13.5%

Results for COc1ccc(-n2c(=O)c(-c3ccccc3)nc3cnc(N4CCOCC4)nc32)cc1 ?
ALOX15 inhib: -11.1%; ERK AVP block: 6.3%; Tau fil binding: 2.6%; FLuc inh: 0.0%[11.4 µM]; Hsp90 Hop PPI: 5.6%

How did COc1ccc(C(=O)c2ccccc2O)c(O)c1 do in these assays?
ALOX15 inhib: inconclusive; ERK AVP block: 6.9%; Tau fil binding: -2.0%[25.6 µM]; FLuc inh: -3.9%[25.5 µM]; Hsp90 Hop PPI: 0.3%[26 µM]
